Reference: publication PMC7862700, “An all-to-all approach to the identification of sequence-specific readers for epigenetic DNA modifications on cytosine”

Experiments:
Assay in all cases: DAPPL (digital affinity profiling via proximity ligation, sequencing); 10 mM Tris-HCl pH 7.5, 50 mM NaCl, 1 mM DTT, 4% glycerol, room temperature, 30 min; GST-TFs on glutathione beads, 16-mer random dsDNA library, 0.1% formaldehyde crosslink after washing; high values mean tight binding
Conditions in all cases: protein: recombinant; tags: N-terminal GST; dsDNA, one strand shown
ERF = biological target: T1, ERF (Homo sapiens, UniProt P50548 1-548)
T1 sequence: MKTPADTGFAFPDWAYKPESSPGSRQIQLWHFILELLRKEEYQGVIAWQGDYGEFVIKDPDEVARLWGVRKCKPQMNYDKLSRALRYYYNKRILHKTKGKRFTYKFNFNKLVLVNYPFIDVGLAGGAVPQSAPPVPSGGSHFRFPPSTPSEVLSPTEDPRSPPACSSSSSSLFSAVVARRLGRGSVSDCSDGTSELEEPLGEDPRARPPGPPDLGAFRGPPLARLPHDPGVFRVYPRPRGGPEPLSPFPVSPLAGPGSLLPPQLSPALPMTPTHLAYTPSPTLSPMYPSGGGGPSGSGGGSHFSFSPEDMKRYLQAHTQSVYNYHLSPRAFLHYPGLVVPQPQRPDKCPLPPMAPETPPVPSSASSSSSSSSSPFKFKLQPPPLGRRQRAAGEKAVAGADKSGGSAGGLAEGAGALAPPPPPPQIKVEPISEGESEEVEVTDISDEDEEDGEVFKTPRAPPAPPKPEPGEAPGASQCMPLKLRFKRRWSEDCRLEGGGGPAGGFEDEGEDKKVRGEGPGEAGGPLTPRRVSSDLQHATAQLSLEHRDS
Procedure, shortened: (§1)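 Yeast served to express human transcription factors as GST fusions, which were then captured on glutathione beads and labelled with DNA barcodes. Pooled with a tag-only sample, they were incubated with 200 nmole of a 16-mer random double-stranded DNA library for 30 min at room temperature in Tris/NaCl/DTT/glycerol buffer, washed, crosslinked with 0.1% formaldehyde, ligated by proximity, amplified by PCR and sequenced. Dividing each hexamer's read frequency for a factor by its frequency for the tag-only sample gives the binding signal.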

ETV3L = biological target: T2, ETV3L (Homo sapiens, UniProt Q6ZN32 1-361)
T2 sequence: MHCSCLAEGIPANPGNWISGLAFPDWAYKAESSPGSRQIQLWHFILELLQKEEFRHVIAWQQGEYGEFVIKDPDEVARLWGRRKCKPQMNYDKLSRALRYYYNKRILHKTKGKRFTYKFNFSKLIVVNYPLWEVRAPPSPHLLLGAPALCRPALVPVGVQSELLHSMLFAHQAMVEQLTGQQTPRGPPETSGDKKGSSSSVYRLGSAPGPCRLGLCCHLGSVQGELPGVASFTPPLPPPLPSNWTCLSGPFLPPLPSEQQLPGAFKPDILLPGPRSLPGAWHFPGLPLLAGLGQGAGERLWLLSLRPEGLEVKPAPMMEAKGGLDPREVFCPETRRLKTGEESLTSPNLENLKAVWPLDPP
Procedure, shortened: as §1

ETS2 = biological target: T3, ETS2 (Homo sapiens, UniProt P15036 1-469)
T3 sequence: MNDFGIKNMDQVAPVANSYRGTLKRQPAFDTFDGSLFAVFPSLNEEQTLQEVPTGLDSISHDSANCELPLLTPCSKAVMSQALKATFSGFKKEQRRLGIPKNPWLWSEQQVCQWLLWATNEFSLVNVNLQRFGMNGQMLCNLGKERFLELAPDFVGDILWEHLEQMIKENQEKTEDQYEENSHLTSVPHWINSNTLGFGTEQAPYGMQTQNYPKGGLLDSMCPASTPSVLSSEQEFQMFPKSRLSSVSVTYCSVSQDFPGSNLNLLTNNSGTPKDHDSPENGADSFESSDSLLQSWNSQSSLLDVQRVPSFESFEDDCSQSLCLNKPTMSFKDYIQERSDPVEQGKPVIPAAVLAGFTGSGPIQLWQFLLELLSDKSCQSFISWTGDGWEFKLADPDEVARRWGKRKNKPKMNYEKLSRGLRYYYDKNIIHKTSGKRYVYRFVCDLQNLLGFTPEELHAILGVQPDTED
Procedure, shortened: as §1

SPDEF = biological target: T4, SPDEF (Homo sapiens, UniProt O95238 1-335)
T4 sequence: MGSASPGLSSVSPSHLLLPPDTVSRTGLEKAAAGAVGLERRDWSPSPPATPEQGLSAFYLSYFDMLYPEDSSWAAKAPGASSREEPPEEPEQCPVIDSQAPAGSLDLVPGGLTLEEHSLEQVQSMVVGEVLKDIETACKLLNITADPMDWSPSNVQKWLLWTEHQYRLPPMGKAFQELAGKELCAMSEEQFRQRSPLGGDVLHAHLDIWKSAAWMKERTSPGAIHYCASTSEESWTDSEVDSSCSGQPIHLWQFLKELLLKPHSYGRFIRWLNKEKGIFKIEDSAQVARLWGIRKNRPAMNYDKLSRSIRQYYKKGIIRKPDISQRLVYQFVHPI
Procedure, shortened: as §1

ETV7 = biological target: T5, ETV7 (Homo sapiens, UniProt Q9Y603 1-341)
T5 sequence: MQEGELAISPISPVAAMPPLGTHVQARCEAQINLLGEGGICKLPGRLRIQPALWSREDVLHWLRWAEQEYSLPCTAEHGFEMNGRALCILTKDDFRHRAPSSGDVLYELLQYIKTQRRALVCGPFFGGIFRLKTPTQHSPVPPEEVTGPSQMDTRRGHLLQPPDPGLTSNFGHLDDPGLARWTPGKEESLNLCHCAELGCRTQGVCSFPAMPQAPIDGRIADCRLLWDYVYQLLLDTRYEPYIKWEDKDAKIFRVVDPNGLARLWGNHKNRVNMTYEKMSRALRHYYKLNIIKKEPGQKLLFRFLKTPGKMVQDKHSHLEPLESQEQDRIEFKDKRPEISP
Procedure, shortened: as §1

ELF5 = biological target: T6, ELF5 (Homo sapiens, UniProt Q9UKW6-2 1-255)
T6 sequence: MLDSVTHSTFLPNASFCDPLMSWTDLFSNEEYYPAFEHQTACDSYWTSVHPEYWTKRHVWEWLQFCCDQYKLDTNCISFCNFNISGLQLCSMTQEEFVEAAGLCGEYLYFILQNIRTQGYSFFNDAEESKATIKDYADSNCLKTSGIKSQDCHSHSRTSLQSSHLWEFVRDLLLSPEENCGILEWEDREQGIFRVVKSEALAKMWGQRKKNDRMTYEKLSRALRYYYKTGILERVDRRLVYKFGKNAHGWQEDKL
Procedure, shortened: as §1

ETV3 = biological target: T7, ETV3 (Homo sapiens, UniProt P41162-2 1-143)
T7 sequence: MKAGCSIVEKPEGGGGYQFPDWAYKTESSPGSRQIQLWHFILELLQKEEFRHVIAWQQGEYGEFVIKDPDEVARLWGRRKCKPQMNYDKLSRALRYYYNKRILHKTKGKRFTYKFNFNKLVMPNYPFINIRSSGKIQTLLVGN
Procedure, shortened: as §1

ETV6 = ETV6 (Homo sapiens, UniProt P41212 1-452)
ETV6, sequence (P41212 whole entry): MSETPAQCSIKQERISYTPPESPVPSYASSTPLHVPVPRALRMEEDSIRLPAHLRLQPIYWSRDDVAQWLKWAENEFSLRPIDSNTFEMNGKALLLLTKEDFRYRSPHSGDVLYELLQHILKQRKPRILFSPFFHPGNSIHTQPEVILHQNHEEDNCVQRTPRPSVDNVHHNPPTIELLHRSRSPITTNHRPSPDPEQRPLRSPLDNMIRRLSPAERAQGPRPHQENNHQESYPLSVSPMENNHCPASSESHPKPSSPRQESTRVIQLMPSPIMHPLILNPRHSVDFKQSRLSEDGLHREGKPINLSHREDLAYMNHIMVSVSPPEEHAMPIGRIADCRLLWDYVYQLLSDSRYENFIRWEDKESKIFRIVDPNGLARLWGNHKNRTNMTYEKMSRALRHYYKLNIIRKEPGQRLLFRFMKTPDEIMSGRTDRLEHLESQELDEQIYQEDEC
Procedure, shortened: as §1

Sequence	binding signal (ERF)	binding signal (ETV3L)	binding signal (ETS2)	binding signal (SPDEF)	binding signal (ETV7)	binding signal (ELF5)	binding signal (ETV3)	binding signal (ETV6)
GCCTAT	1.23 fold enrichment (6-mer frequency, TF over GST control)	1.28 fold enrichment (6-mer frequency, TF over GST control)	1.09 fold enrichment (6-mer frequency, TF over GST control)	1.27 fold enrichment (6-mer frequency, TF over GST control)	1.24 fold enrichment (6-mer frequency, TF over GST control)	1.15 fold enrichment (6-mer frequency, TF over GST control)	1.21 fold enrichment (6-mer frequency, TF over GST control)	1.19 fold enrichment (6-mer frequency, TF over GST control)
TTAAAT	1.1 fold enrichment (6-mer frequency, TF over GST control)	1.22 fold enrichment (6-mer frequency, TF over GST control)	1.19 fold enrichment (6-mer frequency, TF over GST control)	1.16 fold enrichment (6-mer frequency, TF over GST control)	1.21 fold enrichment (6-mer frequency, TF over GST control)	1.08 fold enrichment (6-mer frequency, TF over GST control)	1.15 fold enrichment (6-mer frequency, TF over GST control)	1.23 fold enrichment (6-mer frequency, TF over GST control)
TGCACT	1.28 fold enrichment (6-mer frequency, TF over GST control)	1.34 fold enrichment (6-mer frequency, TF over GST control)	1.32 fold enrichment (6-mer frequency, TF over GST control)	1.4 fold enrichment (6-mer frequency, TF over GST control)	1.42 fold enrichment (6-mer frequency, TF over GST control)	1.29 fold enrichment (6-mer frequency, TF over GST control)	1.35 fold enrichment (6-mer frequency, TF over GST control)	1.41 fold enrichment (6-mer frequency, TF over GST control)
CCACGC	1.12 fold enrichment (6-mer frequency, TF over GST control)	1.17 fold enrichment (6-mer frequency, TF over GST control)	1.24 fold enrichment (6-mer frequency, TF over GST control)	1.17 fold enrichment (6-mer frequency, TF over GST control)	1.15 fold enrichment (6-mer frequency, TF over GST control)	1.11 fold enrichment (6-mer frequency, TF over GST control)	1.16 fold enrichment (6-mer frequency, TF over GST control)	1.15 fold enrichment (6-mer frequency, TF over GST control)
ACACTA	1.15 fold enrichment (6-mer frequency, TF over GST control)	1.18 fold enrichment (6-mer frequency, TF over GST control)	1.1 fold enrichment (6-mer frequency, TF over GST control)	1.09 fold enrichment (6-mer frequency, TF over GST control)	1.15 fold enrichment (6-mer frequency, TF over GST control)	1.09 fold enrichment (6-mer frequency, TF over GST control)	1.12 fold enrichment (6-mer frequency, TF over GST control)	1.21 fold enrichment (6-mer frequency, TF over GST control)
TTTACC	1.21 fold enrichment (6-mer frequency, TF over GST control)	1.1 fold enrichment (6-mer frequency, TF over GST control)	1.28 fold enrichment (6-mer frequency, TF over GST control)	1.26 fold enrichment (6-mer frequency, TF over GST control)	1.45 fold enrichment (6-mer frequency, TF over GST control)	1.2 fold enrichment (6-mer frequency, TF over GST control)	1.36 fold enrichment (6-mer frequency, TF over GST control)	1.26 fold enrichment (6-mer frequency, TF over GST control)
ACGCCC	1.24 fold enrichment (6-mer frequency, TF over GST control)	1.17 fold enrichment (6-mer frequency, TF over GST control)	1.12 fold enrichment (6-mer frequency, TF over GST control)	1.07 fold enrichment (6-mer frequency, TF over GST control)	1.03 fold enrichment (6-mer frequency, TF over GST control)	1.05 fold enrichment (6-mer frequency, TF over GST control)	1.15 fold enrichment (6-mer frequency, TF over GST control)	1.13 fold enrichment (6-mer frequency, TF over GST control)
AAAATT	1.48 fold enrichment (6-mer frequency, TF over GST control)	1.49 fold enrichment (6-mer frequency, TF over GST control)	1.4 fold enrichment (6-mer frequency, TF over GST control)	1.26 fold enrichment (6-mer frequency, TF over GST control)	1.5 fold enrichment (6-mer frequency, TF over GST control)	1.29 fold enrichment (6-mer frequency, TF over GST control)	1.31 fold enrichment (6-mer frequency, TF over GST control)	1.33 fold enrichment (6-mer frequency, TF over GST control)
TTAATC	1.19 fold enrichment (6-mer frequency, TF over GST control)	1.21 fold enrichment (6-mer frequency, TF over GST control)	1.29 fold enrichment (6-mer frequency, TF over GST control)	1.26 fold enrichment (6-mer frequency, TF over GST control)	1.1 fold enrichment (6-mer frequency, TF over GST control)	1.18 fold enrichment (6-mer frequency, TF over GST control)	1.24 fold enrichment (6-mer frequency, TF over GST control)	1.21 fold enrichment (6-mer frequency, TF over GST control)
GTATGC	1.05 fold enrichment (6-mer frequency, TF over GST control)	1.23 fold enrichment (6-mer frequency, TF over GST control)	1.24 fold enrichment (6-mer frequency, TF over GST control)	1.18 fold enrichment (6-mer frequency, TF over GST control)	1.27 fold enrichment (6-mer frequency, TF over GST control)	1.11 fold enrichment (6-mer frequency, TF over GST control)	1.24 fold enrichment (6-mer frequency, TF over GST control)	1.09 fold enrichment (6-mer frequency, TF over GST control)
TACGTT	1.3 fold enrichment (6-mer frequency, TF over GST control)	1.32 fold enrichment (6-mer frequency, TF over GST control)	1.21 fold enrichment (6-mer frequency, TF over GST control)	1.22 fold enrichment (6-mer frequency, TF over GST control)	1.34 fold enrichment (6-mer frequency, TF over GST control)	1.27 fold enrichment (6-mer frequency, TF over GST control)	1.27 fold enrichment (6-mer frequency, TF over GST control)	1.38 fold enrichment (6-mer frequency, TF over GST control)
TATCGC	1.18 fold enrichment (6-mer frequency, TF over GST control)	1.15 fold enrichment (6-mer frequency, TF over GST control)	1.1 fold enrichment (6-mer frequency, TF over GST control)	1.17 fold enrichment (6-mer frequency, TF over GST control)	1 fold enrichment (6-mer frequency, TF over GST control)	1.19 fold enrichment (6-mer frequency, TF over GST control)	1.13 fold enrichment (6-mer frequency, TF over GST control)	1.08 fold enrichment (6-mer frequency, TF over GST control)
ATAGCT	1.2 fold enrichment (6-mer frequency, TF over GST control)	1.13 fold enrichment (6-mer frequency, TF over GST control)	1.1 fold enrichment (6-mer frequency, TF over GST control)	1.07 fold enrichment (6-mer frequency, TF over GST control)	1.31 fold enrichment (6-mer frequency, TF over GST control)	1.07 fold enrichment (6-mer frequency, TF over GST control)	1.12 fold enrichment (6-mer frequency, TF over GST control)	1.13 fold enrichment (6-mer frequency, TF over GST control)
CTGCCG	1.27 fold enrichment (6-mer frequency, TF over GST control)	1.23 fold enrichment (6-mer frequency, TF over GST control)	1.32 fold enrichment (6-mer frequency, TF over GST control)	1.26 fold enrichment (6-mer frequency, TF over GST control)	1.39 fold enrichment (6-mer frequency, TF over GST control)	1.33 fold enrichment (6-mer frequency, TF over GST control)	1.44 fold enrichment (6-mer frequency, TF over GST control)	1.39 fold enrichment (6-mer frequency, TF over GST control)
ACTAAG	1.04 fold enrichment (6-mer frequency, TF over GST control)	1.12 fold enrichment (6-mer frequency, TF over GST control)	1.11 fold enrichment (6-mer frequency, TF over GST control)	1.16 fold enrichment (6-mer frequency, TF over GST control)	1.14 fold enrichment (6-mer frequency, TF over GST control)	1.12 fold enrichment (6-mer frequency, TF over GST control)	1.09 fold enrichment (6-mer frequency, TF over GST control)	1.2 fold enrichment (6-mer frequency, TF over GST control)
